Calls of active or inactive are those of the source.
Tests used:
[1] = small molecules captured by biotinylated probe aFSTL3 – biochemical, small-molecule microarray, fluorescence 635/667, stem cell growth factor project, primary screen (AID 1064); conditions: higher = more signal;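 also: measures binding of the biotinylated anti-FSTL3 antibody to printed compounds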
[2] = binders from COS7 lysate, DM2A8 probe, primary screen, torsin A project, cell lysate, small-molecule microarray, fluorescence 635/667 (AID 1065); conditions: higher = more signal, COS7 lysate expressing mutant human TOR1A
[3] = small molecules captured by biotinylated probe aFGF2 – biochemical, small-molecule microarray, fluorescence 635/667, stem cell growth factor project, primary screen (AID 1067); conditions: higher = more signal;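 also: measures binding of biotinylated aFGF2 protein to printed compounds on slides; z-score merges feature fluorescence and signal-to-noise across triplicate slides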
[4] = small molecules captured by biotinylated probe aFGF10 – biochemical, small-molecule microarray, fluorescence 635/667, stem cell growth factor project, primary screen (AID 1071); conditions: higher = more signal;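 also: score merges 667 nm spot intensity and signal to noise from triplicate slides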
[5] = biological target: Neurogenic locus notch homolog protein 2 (Homo sapiens) (UniProt Q04721); assay: small molecules binding Notch2 protein – biochemical, small-molecule microarray, 635 nm fluorescence, stem cell growth factors, primary screen (AID 1073); conditions: higher = more signal
[6] = biological target: Pro-neuregulin-1, membrane-bound isoform (Homo sapiens) (UniProt Q02297); assay: small molecules binding neuregulin-1 protein – biochemical, small-molecule microarray, fluorescence 635/667, psychiatric disease protein project, primary screen (AID 1075); conditions: NRG1 binding, 635 nm fluorescence, higher = more signal;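 also: score combines 667 nm spot fluorescence with signal to noise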
[7] = tested on: Neuregulin-1 EGF-like domain; assay: small molecules binding NRG1 EGF domain – biochemical, small-molecule microarray, 635 nm fluorescence, primary screen (AID 1081); conditions: higher = more signal;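 also: binding of the protein to compounds printed on small-molecule microarray slides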
[8] = FRG1 expression reporter modulators in myotubes – cell-based, C2C12 myotubes, firefly/Renilla luciferase, luminescence, FRG1 inhibition for FSHD, primary screen (AID 1084); conditions: FRG1 promoter luciferase, higher = more signal, called active from +8 up or from −8 down
[9] = small molecules captured by biotinylated probe aFST – biochemical, small-molecule microarray, fluorescence 635/667, stem cell growth factor project, primary screen (AID 1086); conditions: higher = more signal;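 also: score merges 667 nm fluorescence with signal-to-noise of each printed compound spot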
[10] = binders of probe aHhip on microarray, primary screen, stem cell growth factor project, biochemical, small-molecule microarray, fluorescence 635/667 (AID 1087); conditions: higher = more signal;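 also: score merges spot fluorescence at 667nm with spot signal to noise ratio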
[11] = tested on: PRMT1 (protein arginine N-methyltransferase 1); assay: small molecules binding arginine methyltransferase PRMT1 – biochemical, small-molecule microarray, 635 nm fluorescence, primary screen (AID 1088); conditions: higher = more signal;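 also: binding of Prmt1 protein to compounds spotted on small-molecule microarray slides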
[12] = growth effects on S. cerevisiae YJM789 – YJM789 clinical isolate, OD600, 24 h, basal, primary screen (AID 1089); conditions: higher = more signal, called active from +8 up or from −8 down;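 also: growth of clinical yeast isolate S. cerevisiae YJM 789 seeded 1000 cells per well; test concentration not given here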
[13] = S. pombe growth modifiers, basal conditions – strain 972, OD600, 24 h, no modulator, primary screen (AID 1090);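 also: basal condition with compound alone and no growth modifier present; test concentration not given here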; conditions: S. pombe 972 growth, higher = more signal, called active from +8 up or from −8 down
[14] = budding yeast growth modifiers under rapamycin – strain BY4716, OD600, 96 h, primary screen (AID 1091); also: test concentration not given here; conditions: S. cerevisiae BY4716 + rapamycin, higher = more signal, called active from +8 up or from −8 down
[15] = biological target: Torsin-1A-interacting protein 2 (Homo sapiens) (UniProt Q8NFQ8); assay: small molecules binding lysate-expressed LULL1 – cell lysate, human LULL1 lysate, 635/667 nm fluorescence, primary screen (AID 1092); conditions: small-molecule microarray, hLULL1 lysate binding, 635 nm fluorescence; higher = more signal;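 also: probe is lysate of COS7 cells overexpressing human LULL1; score merges per-feature 667 nm fluorescence with signal-to-noise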
[16] = optical density change of DRC41 E. coli – strain DRC41, OD650, 24 h, E. coli filamentation project, primary screen (AID 1093);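 also: MC1000 strain lacking acrAB efflux and sulA so SOS filamentation is blocked; test concentration not given here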; conditions: E. coli DRC41 growth, higher = more signal, called active from +8 up or from −8 down
[17] = probe aLefty2 binding to arrayed compounds – biochemical, biotinylated probe, 635/667 nm fluorescence, primary screen (AID 1094); conditions: small-molecule microarray, higher = more signal;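 also: score merges spot fluorescence near 667 nm with spot signal-to-noise ratio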
[18] = tested on: Noggin (protein binding on small-molecule microarray); assay: small molecules binding Noggin protein – biochemical, 635/667 nm fluorescence, primary screen (AID 1095); conditions: 635 nm fluorescence, higher = more signal;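 also: score merges 667 nm feature fluorescence with signal to noise over triplicate slides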
[19] = biological target: Neurogenic locus notch homolog protein 3 (Homo sapiens) (UniProt Q9UM47); assay: small molecules binding NOTCH3 protein – biochemical, 635/667 nm fluorescence, primary screen (AID 1096); conditions: small-molecule microarray, 635 nm fluorescence, higher = more signal
[20] = probe aEGFR binding to arrayed compounds – biochemical, biotinylated probe, 635/667 nm fluorescence, primary screen (AID 1097); conditions: small-molecule microarray, higher = more signal;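 also: probe is a biotinylated anti-EGFR antibody binding compounds printed on slides; score combines fluorescence near 667 nm and signal to noise of each spot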

Sequence of Neurogenic locus notch homolog protein 3 (Homo sapiens) (Q9UM47 whole entry, looked up): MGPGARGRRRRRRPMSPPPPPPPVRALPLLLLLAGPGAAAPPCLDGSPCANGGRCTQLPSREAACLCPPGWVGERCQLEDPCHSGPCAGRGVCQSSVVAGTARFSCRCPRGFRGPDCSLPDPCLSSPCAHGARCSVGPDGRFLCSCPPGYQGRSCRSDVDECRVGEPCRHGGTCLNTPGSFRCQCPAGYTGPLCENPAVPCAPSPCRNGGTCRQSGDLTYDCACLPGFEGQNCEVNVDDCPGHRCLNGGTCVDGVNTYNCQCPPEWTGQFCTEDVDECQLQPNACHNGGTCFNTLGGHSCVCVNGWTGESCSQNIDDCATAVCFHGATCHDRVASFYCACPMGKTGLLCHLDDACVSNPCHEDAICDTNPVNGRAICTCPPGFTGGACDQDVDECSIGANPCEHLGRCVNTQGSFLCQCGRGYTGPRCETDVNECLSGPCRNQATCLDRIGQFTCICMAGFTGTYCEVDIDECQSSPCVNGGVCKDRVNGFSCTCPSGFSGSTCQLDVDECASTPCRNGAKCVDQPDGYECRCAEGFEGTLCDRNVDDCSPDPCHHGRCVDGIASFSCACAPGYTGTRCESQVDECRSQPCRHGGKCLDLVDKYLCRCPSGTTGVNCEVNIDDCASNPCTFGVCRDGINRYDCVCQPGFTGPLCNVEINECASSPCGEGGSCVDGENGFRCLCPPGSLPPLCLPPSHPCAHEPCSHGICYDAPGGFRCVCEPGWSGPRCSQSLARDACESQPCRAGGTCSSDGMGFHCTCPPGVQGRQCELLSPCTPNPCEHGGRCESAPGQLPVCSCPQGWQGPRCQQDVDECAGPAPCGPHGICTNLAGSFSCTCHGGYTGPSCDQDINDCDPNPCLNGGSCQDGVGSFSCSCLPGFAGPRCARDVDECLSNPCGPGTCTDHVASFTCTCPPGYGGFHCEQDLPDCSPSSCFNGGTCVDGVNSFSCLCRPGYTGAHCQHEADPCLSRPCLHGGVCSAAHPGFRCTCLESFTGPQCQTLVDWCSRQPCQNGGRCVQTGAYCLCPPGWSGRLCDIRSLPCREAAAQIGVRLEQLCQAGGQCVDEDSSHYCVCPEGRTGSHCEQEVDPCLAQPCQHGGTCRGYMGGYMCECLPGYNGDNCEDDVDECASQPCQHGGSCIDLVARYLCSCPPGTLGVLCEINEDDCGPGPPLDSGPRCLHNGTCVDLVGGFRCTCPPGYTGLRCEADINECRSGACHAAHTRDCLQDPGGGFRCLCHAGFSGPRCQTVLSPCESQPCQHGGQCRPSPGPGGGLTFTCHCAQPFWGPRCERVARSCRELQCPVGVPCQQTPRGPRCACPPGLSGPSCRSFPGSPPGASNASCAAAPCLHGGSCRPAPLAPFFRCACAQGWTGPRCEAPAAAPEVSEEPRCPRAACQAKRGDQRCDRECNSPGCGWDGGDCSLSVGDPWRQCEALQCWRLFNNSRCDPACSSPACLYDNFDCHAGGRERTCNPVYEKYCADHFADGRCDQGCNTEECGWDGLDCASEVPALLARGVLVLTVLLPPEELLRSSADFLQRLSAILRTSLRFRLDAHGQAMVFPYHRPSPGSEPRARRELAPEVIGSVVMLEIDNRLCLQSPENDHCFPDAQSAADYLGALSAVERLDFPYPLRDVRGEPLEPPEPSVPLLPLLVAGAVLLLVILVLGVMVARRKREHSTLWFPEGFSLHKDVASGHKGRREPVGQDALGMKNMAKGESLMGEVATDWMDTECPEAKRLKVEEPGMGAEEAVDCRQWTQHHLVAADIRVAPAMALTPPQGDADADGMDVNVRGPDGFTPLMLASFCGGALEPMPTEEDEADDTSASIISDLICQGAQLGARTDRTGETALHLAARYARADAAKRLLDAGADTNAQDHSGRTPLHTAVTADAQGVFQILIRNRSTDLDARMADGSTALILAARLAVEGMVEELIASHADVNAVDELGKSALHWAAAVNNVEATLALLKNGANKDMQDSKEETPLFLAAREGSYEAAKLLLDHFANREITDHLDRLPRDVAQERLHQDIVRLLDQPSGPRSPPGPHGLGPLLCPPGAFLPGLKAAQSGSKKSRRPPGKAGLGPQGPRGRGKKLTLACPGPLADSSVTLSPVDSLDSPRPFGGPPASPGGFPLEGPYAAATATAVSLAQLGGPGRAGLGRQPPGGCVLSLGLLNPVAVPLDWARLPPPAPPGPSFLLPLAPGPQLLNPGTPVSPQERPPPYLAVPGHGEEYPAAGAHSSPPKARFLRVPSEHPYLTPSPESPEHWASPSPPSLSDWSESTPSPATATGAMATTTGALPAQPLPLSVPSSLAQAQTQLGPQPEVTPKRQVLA
Sequence of Neurogenic locus notch homolog protein 2 (Homo sapiens) (Q04721 whole entry, looked up, canonical isoform): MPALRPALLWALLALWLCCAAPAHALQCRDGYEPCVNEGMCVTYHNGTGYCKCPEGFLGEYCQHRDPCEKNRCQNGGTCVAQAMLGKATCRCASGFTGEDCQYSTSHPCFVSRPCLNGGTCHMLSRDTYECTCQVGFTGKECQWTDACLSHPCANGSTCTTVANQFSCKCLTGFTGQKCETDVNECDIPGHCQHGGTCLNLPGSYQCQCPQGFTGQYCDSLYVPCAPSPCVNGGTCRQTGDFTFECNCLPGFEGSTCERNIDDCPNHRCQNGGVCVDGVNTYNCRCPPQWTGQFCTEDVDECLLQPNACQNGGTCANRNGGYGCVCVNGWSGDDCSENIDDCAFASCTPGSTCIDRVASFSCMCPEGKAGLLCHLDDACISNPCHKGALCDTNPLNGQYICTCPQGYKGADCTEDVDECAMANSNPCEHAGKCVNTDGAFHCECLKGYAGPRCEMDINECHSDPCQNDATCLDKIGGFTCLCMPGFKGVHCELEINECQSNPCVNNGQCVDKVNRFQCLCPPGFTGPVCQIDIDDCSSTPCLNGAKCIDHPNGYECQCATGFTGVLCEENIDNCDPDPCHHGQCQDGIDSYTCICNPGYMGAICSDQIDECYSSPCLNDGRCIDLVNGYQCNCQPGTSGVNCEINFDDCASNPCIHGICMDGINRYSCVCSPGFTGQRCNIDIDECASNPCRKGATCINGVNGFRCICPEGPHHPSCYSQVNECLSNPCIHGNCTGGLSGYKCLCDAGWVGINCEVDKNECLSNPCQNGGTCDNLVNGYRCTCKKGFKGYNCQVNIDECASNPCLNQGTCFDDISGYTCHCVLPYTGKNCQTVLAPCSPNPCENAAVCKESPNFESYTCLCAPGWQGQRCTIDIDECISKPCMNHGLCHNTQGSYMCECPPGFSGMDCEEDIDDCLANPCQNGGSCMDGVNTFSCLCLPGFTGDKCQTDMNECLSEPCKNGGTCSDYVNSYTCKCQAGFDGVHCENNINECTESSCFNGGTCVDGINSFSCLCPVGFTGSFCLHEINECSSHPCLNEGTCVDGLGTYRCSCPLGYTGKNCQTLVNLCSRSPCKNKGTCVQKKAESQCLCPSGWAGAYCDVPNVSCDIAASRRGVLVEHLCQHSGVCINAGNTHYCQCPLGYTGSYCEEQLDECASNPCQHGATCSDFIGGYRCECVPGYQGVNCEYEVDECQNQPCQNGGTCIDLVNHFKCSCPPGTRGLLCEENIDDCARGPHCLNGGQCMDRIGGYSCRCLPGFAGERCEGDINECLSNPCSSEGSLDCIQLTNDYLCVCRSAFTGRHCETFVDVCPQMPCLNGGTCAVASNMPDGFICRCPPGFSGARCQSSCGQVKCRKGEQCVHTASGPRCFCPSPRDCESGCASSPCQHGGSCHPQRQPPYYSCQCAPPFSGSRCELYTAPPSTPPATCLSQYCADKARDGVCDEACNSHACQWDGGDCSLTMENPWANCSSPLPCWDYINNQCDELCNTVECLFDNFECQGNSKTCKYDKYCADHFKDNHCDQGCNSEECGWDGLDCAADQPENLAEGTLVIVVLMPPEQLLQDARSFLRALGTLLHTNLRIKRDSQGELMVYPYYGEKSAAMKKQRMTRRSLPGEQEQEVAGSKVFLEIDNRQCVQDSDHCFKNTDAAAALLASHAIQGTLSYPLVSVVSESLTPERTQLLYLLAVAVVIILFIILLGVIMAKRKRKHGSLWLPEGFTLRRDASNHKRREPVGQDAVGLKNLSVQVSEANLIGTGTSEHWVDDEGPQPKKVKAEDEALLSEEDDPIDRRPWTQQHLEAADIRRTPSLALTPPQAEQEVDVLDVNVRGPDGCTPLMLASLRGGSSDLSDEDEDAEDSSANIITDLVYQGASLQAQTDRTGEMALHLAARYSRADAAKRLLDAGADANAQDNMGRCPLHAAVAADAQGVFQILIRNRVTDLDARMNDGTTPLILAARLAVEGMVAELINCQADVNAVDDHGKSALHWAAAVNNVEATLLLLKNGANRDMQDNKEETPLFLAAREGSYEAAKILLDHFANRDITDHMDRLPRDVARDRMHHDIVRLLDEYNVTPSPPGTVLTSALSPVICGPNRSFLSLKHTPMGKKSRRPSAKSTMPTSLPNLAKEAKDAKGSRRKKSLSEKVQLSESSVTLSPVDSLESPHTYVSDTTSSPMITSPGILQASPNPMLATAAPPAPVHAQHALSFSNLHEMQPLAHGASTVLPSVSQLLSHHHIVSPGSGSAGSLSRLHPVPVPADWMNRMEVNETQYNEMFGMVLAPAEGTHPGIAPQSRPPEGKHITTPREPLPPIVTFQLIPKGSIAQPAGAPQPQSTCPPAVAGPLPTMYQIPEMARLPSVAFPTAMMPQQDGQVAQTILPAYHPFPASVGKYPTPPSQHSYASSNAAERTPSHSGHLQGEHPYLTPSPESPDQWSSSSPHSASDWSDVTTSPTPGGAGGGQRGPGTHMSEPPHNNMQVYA

| Compound | composite z-score [1] | composite z-score [2] | composite z-score [3] | composite z-score [4] | composite z-score [5] | composite z-score [6] | composite z-score [7] | z-score [8] | composite z-score [9] | composite z-score [10] | composite z-score [11] | z-score [12] | z-score [13] | z-score [14] | composite z-score [15] | z-score [16] | composite z-score [17] | composite z-score [18] | composite z-score [19] | composite z-score [20] |
| --- | --- | --- | --- | --- | --- | --- | --- | --- | --- | --- | --- | --- | --- | --- | --- | --- | --- | --- | --- | --- |
| C[C@@H]1CC[C@H]2C(=O)O[C@@H](COc3ccc(C(C)(C)C)cc3)CN2[C@@H]1c1ccc(Br)cc1 | -0.368 | -0.257 | -0.162 | -0.249 | -0.538 | -0.0758 | -0.976 | 1.03 (inactive) | -0.217 | -0.134 | -0.118 | 0.228 (inactive) | -0.492 (inactive) | 0.147 (inactive) | -0.158 | -0.0121 (inactive) | 0.464 | -0.835 | -0.91 | -0.0946 |
| C#CCCCON=C1C[C@@H](O)[C@@H](O)[C@@H]2[C@@H]3C(=O)N(c4ccc(F)cc4F)C(=O)[C@@H]3CC[C@@H]12 | -0.398 | 1.69 | -0.138 | 0.103 | 0.329 | 0.0095 | -0.114 | -0.236 (inactive) | 0.0638 | 0.235 | 0.108 | -0.326 (inactive) | -0.117 (inactive) | -1.3 (inactive) | -0.261 | 0.336 (inactive) | -0.124 | 0.561 | 0.0521 | -0.112 |
| CCC=CCCC(OC(=O)c1ccc(Br)cc1)C1=CCCCC1=O (stereo not given) | 0.122 | 0.333 | 0.543 | -0.0363 | -0.164 | 0.714 | 0.878 | 0.796 (inactive) | 0.336 | 0.0826 | 1.33 | -1.32 (inactive) | -5.44 (inactive) | -2.98 (inactive) | 1.35 | -0.133 (inactive) | -0.0018 | 0.493 | 0.554 | -0.0187 |
| C[C@H]1COC(=O)[C@@H]2CCCN2C(=O)[C@@H](C)COC(=O)[C@H](Cc2ccccc2)NC1=O | -0.596 | 0.142 | -0.183 | 0.525 | 0.731 | -0.147 | 0.184 | -0.0297 (inactive) | 0.761 | -0.0645 | 0.907 | -0.801 (inactive) | 0.103 (inactive) | -1.2 (inactive) | 1.24 | 0.0412 (inactive) | -0.141 | 0.396 | 0.889 | 0.081 |
| CCc1cc2c(nc1CC)CCN(CCC(C)=NO[C@@H](C)c1cn([C@H](CO)Cc3ccccc3)nn1)C2 | -0.0739 | 0.39 | -0.123 | 0.112 | -0.0274 | 0.373 | -0.0269 | 0.704 (inactive) | 0.283 | 0.115 | -0.329 | 0.687 (inactive) | 0.22 (inactive) | -0.215 (inactive) | 0.559 | -0.189 (inactive) | 0.0336 | 0.42 | 0.438 | -0.0679 |
| CO[C@@H]1COC(=O)CC=C[C@@H](C)[C@H](OC)COC(=O)[C@@H](C)COC(=O)CC=C[C@H]1C | -0.404 | 0.812 | 0.553 | -0.552 | -1.27 | -0.245 | -0.844 | -0.182 (inactive) | -0.387 | 0.312 | 0.263 | 0.659 (inactive) | -0.155 (inactive) | 1.2 (inactive) | -0.915 | 0.421 (inactive) | -0.317 | 0.496 | -0.81 | -0.616 |
| O=C1[C@H]2[C@H]3[C@H](O)[C@H](O)CC(=NO[C@@H]4O[C@H](CO)[C@@H](O)[C@H](O)[C@H]4O)[C@H]3CC[C@H]2C(=O)N1c1cccc(Oc2ccccc2)c1 | -0.249 | 0.128 | -0.0867 | 0.435 | 0.387 | -0.106 | 0.843 | 0.0203 (inactive) | -0.278 | -0.0024 | 0.69 | -0.513 (inactive) | 0.0816 (inactive) | -0.642 (inactive) | 0.543 | 0.563 (inactive) | -0.253 | 0.329 | 0.861 | -0.0549 |
| COC(=O)[C@@H]1CC[C@H](C)[C@@H](c2ccc(C)cc2)N1C(=O)c1ccc(C=NOCC[C@@H]2C=C[C@H](OC(C)=O)[C@@H](COC(C)=O)O2)cc1 | -0.381 | 0.333 | -0.11 | 0.332 | 0.7 | 0.102 | 0.61 | 0.579 (inactive) | 0.0627 | 0.0505 | 0.903 | 1.09 (inactive) | 1.58 (inactive) | 1.81 (inactive) | 0.105 | 0.411 (inactive) | -0.0736 | 0.647 | 0.792 | -0.0397 |
| CC(C)=CCCC(C)=CCON=C1C[C@@H](O)[C@@H](O)[C@@H]2[C@@H]3C(=O)N(c4ccc(F)cc4F)C(=O)[C@@H]3CC[C@@H]12 | -0.245 | 0.87 | -0.116 | 0.546 | -0.205 | 0.895 | 0.314 | 0.656 (inactive) | 0.356 | 0.0505 | 1.11 | 0.918 (inactive) | -2.43 (inactive) | -0.496 (inactive) | -0.0426 | 1.34 (inactive) | 0.0054 | 0.888 | 0.678 | -0.0381 |
| C[C@@H]1C=CCC(=O)OC[C@H]2O[C@@H](C=C[C@@H]2O)[C@H](C)C=CCC(=O)OC1 | -0.711 | 2.13 | -0.175 | -0.32 | -0.302 | -1.03 | 0.765 | -1.28 (inactive) | -0.291 | 0.28 | 1.55 | -2.12 (inactive) | -1.24 (inactive) | -0.618 (inactive) | -1.24 | -0.293 (inactive) | -0.254 | 1.86 | 0.595 | -0.0455 |

Source: PubChem BioAssay
